The values that follow come from PubChem BioAssay AID652192 (Johns Hopkins Ion Channel Center, 2013).

The structures appear in SMILES notation. Entries with a potency or affinity are not part of this list. Calls of active or inactive are those of the source.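 How the source made its calls: active means peak inhibition of the KCNQ2 potassium channel over 30% at some tested dose, with a fitted dose response curve; inactive means no inhibition at any dose, or no curve fitted.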

The target in this test is Potassium voltage-gated channel subfamily KQT member 2 (Rattus norvegicus) (UniProt O88943). Nature of the test: block of rat KCNQ2 potassium channel – cell-based, FluxOR thallium flux, concentration-response, selectivity assay for TASK1 inhibitor project, SAR follow-up (AID 652192). The settings on record: KCNQ2 cell line, FluxOR thallium flux fluorescence; series mostly up to 30 µM.
Potassium voltage-gated channel subfamily KQT member 2 (Rattus norvegicus), sequence (O88943 whole entry, looked up): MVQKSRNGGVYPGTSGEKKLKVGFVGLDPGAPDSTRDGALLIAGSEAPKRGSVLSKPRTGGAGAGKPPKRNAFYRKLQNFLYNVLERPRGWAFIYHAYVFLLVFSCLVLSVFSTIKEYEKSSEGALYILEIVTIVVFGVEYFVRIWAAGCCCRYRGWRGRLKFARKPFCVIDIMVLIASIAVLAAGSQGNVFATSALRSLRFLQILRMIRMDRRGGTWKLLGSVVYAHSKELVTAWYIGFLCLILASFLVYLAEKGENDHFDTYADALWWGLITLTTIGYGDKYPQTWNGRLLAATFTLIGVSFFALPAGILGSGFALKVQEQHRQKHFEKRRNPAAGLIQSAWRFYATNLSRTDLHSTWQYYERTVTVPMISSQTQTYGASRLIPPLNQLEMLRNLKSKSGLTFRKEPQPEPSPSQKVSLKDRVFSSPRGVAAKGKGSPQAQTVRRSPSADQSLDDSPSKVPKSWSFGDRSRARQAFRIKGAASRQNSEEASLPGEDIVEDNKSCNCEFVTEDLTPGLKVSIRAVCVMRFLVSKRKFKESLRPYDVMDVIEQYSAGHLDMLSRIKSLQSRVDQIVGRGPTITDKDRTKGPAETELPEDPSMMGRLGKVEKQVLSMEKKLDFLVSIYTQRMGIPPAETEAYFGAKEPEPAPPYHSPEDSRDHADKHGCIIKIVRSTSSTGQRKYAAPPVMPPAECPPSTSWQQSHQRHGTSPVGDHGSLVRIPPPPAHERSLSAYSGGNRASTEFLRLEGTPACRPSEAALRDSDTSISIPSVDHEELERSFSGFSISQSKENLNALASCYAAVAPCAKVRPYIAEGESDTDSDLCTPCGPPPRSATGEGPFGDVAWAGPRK
As to `Cc1cccc(C(=O)Nc2cccc(NC(=O)c3ccccc3)c2)c1`, the molecule was called inactive.
Take `COc1ccccc1C(=O)Nc1cccc(NC(=O)c2cccc(C)c2)c1`: the outcome was inactive.
In the case of `Cc1cccc(C(=O)Nc2cccc(NC(=O)c3ccccc3OCC(C)C)c2)c1` it was “inactive”.
For `CCOc1ccccc1NC(=O)c1cccc(NC(=O)c2cccc(C)c2)c1` the value was “inactive”; for `COc1cccc(OC)c1C(=O)Nc1cccc(NC(=O)c2cccc(C)c2)c1`, “inactive”; for `CCOc1ccccc1NC(=O)c1cccc(NC(=O)c2ccccc2)c1`, “inactive”.
For `O=C(Nc1cccc(NC(=O)c2ccccn2)c1)c1ccccc1` the value was “inactive”.
On to `O=C(Nc1cccc(NC(=O)c2ccsc2)c1)c1ccccc1`, for which the molecule was called inactive.
In the case of `Cc1cccc(C(=O)Nc2cccc(NC(=O)c3ccccc3C)c2)c1` it was “inactive”.
For the molecule `Cc1cccc(C(=O)Nc2cccc(NC(=O)c3ccccc3Cl)c2)c1`, the result was inactive.
For `COc1ccccc1C(=O)Nc1cccc(NC(=O)c2ccccc2OC(F)(F)F)c1` the value was “inactive”.
For `O=C(Nc1cccc(NC(=O)c2ccncc2)c1)c1ccccc1` the value was “inactive”; for `CCOc1ccc(NC(=O)c2cccc(NC(=O)C3CCCC3)c2)cc1`, “inactive”; for `Cc1cccc(C(=O)Nc2cccc(NC(=O)c3ccncc3)c2)c1`, “inactive”.
